# MCF10A rereplic: A quantitative high throughput screen for small molecules that induce DNA re-replication in MCF 10a normal breast cells | MCF 10A DNA re-replication, Hoechst nuclear intensity, 48 h | Potency, µM (highest dose often 46.1 µM), without a hit: at the top dose activity, positive = re-replication, hits mostly activators | 350,000 compounds, 2.9% hits; also: % of control where 0% means no effect; nearly all actives have a fitted effect of over 50% in size
# VP16 counter: VP16 counterscreen qHTS for inhibitors of ROR gamma transcriptional activity. Drosophila S2 Gal4-VP16 UAS-luciferase, luminescence, 20 h. Potency, µM (titrated, usually from 53.6 µM), for inactives: at the top dose activity, negative = inhibition, actives largely listed as inhibitors. 310,000 compounds, 3.5% hits;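 also: Gal4-VP16 expression switched on by copper sulfate through the metallothionein promoter; % is scaled to controls: 0 for no effect and ±100 for the full control effect; nearly all actives have a fitted effect of over 50% in size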
# KB-3-1 cytotox: qHTS assay for MDR1-selective chemotherapeutics: Primary screen using the parental adenocarcinoma cell KB-3-1; KB-3-1 viability, CellTiter-Glo ATP luminescence, 72 h; Potency, µM (titrated, usually from 46.1 µM), actives largely listed as cytotoxic; 400,000 compounds, 1.4% hits; AID 1347075, 2019; also: % is scaled to controls: 0 for no effect and ±100 for the full control effect; nearly all actives have a fitted effect of over 60% in size
#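 Here the drug-naive KB-3-1 line serves as comparator for MDR sub-line selectivity; cells received compound titrations, 72 h at 37 °C, then CellTiter-Glo readout.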
# KB-V1 cytotox: qHTS assay for MDR1-selective chemotherapeutics: Primary screen using the drug-selected MDR subline cells KB-V1. KB-V1 MDR cells viability, CellTiter-Glo, 72 h. Potency, µM (highest dose often 46.1 µM), most hits filed as cytotoxic. 400,000 compounds, 3.4% hits; also: % is scaled to controls: 0 for no effect and ±100 for the full control effect; nearly all actives have a fitted effect of over 60% in size
#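 KB-V1, DMEM (no phenol red) + 10% FBS; cpd pin-transferred, titration series; 72 h, 37 degrees C; CellTiter-Glo, luminescence. Data normalized, curve-fit.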
# RORgamma inh: qHTS for inhibitors of ROR gamma transcriptional activity; 310,000 compounds, 5.4% hits; AID 2551, 2010; Potency, µM (titrated, usually from 53.6 µM), inactives show top-dose activity change, negative = inhibition, hits mostly inhibitors; Drosophila S2 Gal4-RORgamma UAS-luciferase reporter, 20 h; Nuclear receptor ROR-gamma (Mus musculus), P51450; also: % is scaled to controls: 0 for no effect and ±100 for the full control effect; nearly all actives have a fitted effect of over 60% in size
# Target sequence (P51450 whole entry, looked up, the tested form may be a part): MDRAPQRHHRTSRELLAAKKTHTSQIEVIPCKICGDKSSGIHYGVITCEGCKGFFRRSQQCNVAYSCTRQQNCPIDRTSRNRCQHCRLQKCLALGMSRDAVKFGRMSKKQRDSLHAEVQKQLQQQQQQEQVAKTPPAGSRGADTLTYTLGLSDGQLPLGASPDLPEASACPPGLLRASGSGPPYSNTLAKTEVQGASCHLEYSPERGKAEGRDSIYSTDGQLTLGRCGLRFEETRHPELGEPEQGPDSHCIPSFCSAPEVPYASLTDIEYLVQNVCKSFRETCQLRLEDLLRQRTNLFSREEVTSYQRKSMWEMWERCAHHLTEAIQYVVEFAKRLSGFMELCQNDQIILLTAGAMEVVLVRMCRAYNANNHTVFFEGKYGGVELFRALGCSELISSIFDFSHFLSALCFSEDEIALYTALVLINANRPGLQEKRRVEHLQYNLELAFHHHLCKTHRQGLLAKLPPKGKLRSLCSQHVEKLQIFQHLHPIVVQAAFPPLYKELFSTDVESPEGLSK
#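 Drosophila Schneider cells stably carrying a metallothionein-driven Gal4 DBD–ROR gamma fusion and a UAS-Photinus luciferase reporter were exposed to compound for 1 hr, then induced with copper sulfate (700 uM final) for 20 hr at ambient temperature before luminescence reading.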
# SW480 rereplic: A quantitative high throughput screen for small molecules that induce DNA re-replication in SW480 colon adenocarcinoma cells | SW480 DNA re-replication, Hoechst DNA content imaging, 48 h | Potency, µM (doses to about 46.1 µM), inactives show at the top dose re-replication activation, usual class: activators | 340,000 compounds, 1.8% hits | AID 624297, 2012; also: % of control where 0% means no effect; nearly all actives have a fitted effect of over 55% in size
#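 Compounds, transferred as 23 nL by pin tool, were incubated with cells for 48 hr; DNA content per nucleus was then quantified by Hoechst staining and fluorescence plate imaging.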
# An asterisk follows results filed as active; i = inactive; ? = inconclusive; . = no result shown; [ ] = remark or other dose. A selection: hits, their analogues and other compounds. The true share with any hit is near 10%. Calls follow the shape of the dose curve; as a rule, active = well fitted curve in the direction sought with a large enough effect; inconclusive = small, poorly fitted or top-dose-only effect, or another doubt; inactive = no such curve, though single readings can be large; an effect the other way counts as inactive or inconclusive. Potency is read from the fitted curve at half-maximal effect.
SMILES,MCF10A rereplic,VP16 counter,KB-3-1 cytotox,KB-V1 cytotox,RORgamma inh,SW480 rereplic
c1csc(CCNc2ncnc3sc4c(c23)CCC4)c1,5%,11µM*,i,i,-43%,14%
CCOc1cc(S(=O)(=O)NCc2ccncc2)ccc1Cl,12%,1.1µM*,?,i,2µM*,-18%
Oc1ccc(-c2csc(-c3cccnc3)n2)c(O)c1,?,1%,5.8µM*,?,?,?
O=C(CSc1nnc(CNc2ccccc2)o1)N1CCCc2ccccc21,-5%,0%,i,13µM*,17%,-2%
CCOc1ccc(N=Cc2ccccc2O)cc1,1%,.,i,i,.,-12%
N#Cc1c(Nc2ccccc2)s[nH]c1=O,?,11µM*,i,?,?,?
Cc1nn(-c2ccccc2)c(C)c1C(=O)OCC(=O)Nc1ccccc1,-1%,.,i,10µM*,.,-1%
Cc1ccc(NC(=O)N(C2CCCCC2)C(C)c2cccnc2)cc1C (stereo not given),-1%,0%,i,i,12%,-9%
CC(C)(C)NC(=O)C(c1ccco1)N(C(=O)Cn1nnc(-c2ccc(F)cc2)n1)c1ccccc1F (stereo not given),19%,5%[0.365 µM],i,18µM*,-5%,?
CCCCCCC(=O)N1C/C=C\C(c2ccc(OC)cc2)N(Cc2ccc(F)cc2)C(=O)[C@H]1Cc1ccccc1 (stereo not given in full),-17%,?,i,?,-3%,-90%[9.22 µM]
CSCCC(C(=O)NCc1ccccc1)n1c(C2CCN(C(C)=O)CC2)nc2ccccc21 (stereo not given),.,.,?,i,.,.
CC(=O)c1c(C)[nH]c(C(=O)Nc2ccc(C)c(S(=O)(=O)Nc3ccc(C)cc3C)c2)c1C,12µM*,-29%,i,i,-29%,16µM*
COc1ccc(NC(=O)CSc2ncc3c(n2)-c2ccccc2N(Cc2ccc(C)cc2)S3(=O)=O)cc1Cl,.,.,i,i,.,.
Cc1cc(C)nc(NC(=O)c2c(-c3ccccc3Cl)noc2C)c1,?,5%,i,7.3µM*,16%,?
CCOC(=O)c1c(C)c(C(=O)NCc2ccco2)c(C)n1Cc1ccccc1,0%,-9%,i,4.1µM*,35%,0%
Cc1c(C(=O)OC2CCCC2)[nH]c2c1C(=O)CC(c1ccco1)C2 (stereo not given),?,1%,0.52µM*,0.58µM*,159%,?
Cc1ccc(NC(=O)c2cc(-c3cc(Cl)ccc3C)n[nH]2)cc1NS(C)(=O)=O,.,.,i,i,.,.
Cc1ccc(NC(=S)N=Nc2c(O)n(C)c3ccc(S(=O)(=O)N4CCOCC4)cc23)cc1C,?,3.2µM*,?,i,0.71µM*,5%
COc1ccc(C)cc1NC(=O)c1cc2c(=O)n3cccc(C)c3nc2s1,.,.,i,i,.,.
Cc1ccc(C)c(S(=O)(=O)Nc2ccc3cn[nH]c3c2)c1,1%,.,i,i,.,0%
COc1ccc(Sc2cc(C(F)(F)F)nc(-c3ccccn3)n2)cc1,0%,11µM*,i,i,4µM*,-6%
COc1cccc(C2c3[nH]c4ccccc4c3C[C@H]3C(=O)N(C4CCN(Cc5ccccc5)CC4)CC(=O)N23)c1 (stereo not given in full),17%,-2%,?,?,7%,?
COC(=O)c1nnc(C(=O)N(C)Cc2ccccc2)c2[nH]c3ccccc3c12,.,0%,.,.,0%,.
Cn1c(SCc2nnc(-c3ccc(F)cc3)o2)nnc1C1COc2ccccc2O1 (stereo not given),3%,-3%,i,i,6%,2%
Cc1ccc(/C=N/N=C2/NC(=O)C(CC(=O)Nc3ccccc3)S2)o1 (stereo not given),?,-5%[10 µM],i,i,11µM*,7%
SMILES,MCF10A rereplic,VP16 counter,KB-3-1 cytotox,KB-V1 cytotox,RORgamma inh,SW480 rereplic
COc1ccc(Nc2ncnc3c2nc2n3CCCCC2)cc1,.,.,i,i,.,.
CCC(=O)NC(=S)Nc1ccccc1OC,-7%,?,i,i,?,-6%
CCCCSC(=S)NC1CCS(=O)(=O)C1 (stereo not given),23µM*,4%,i,i,-42%,?
COc1ccc(C2/C=C\CN(C(=O)C3CC3)C(Cc3ccccc3)C(=O)N2Cc2ccc(F)cc2)cc1 (stereo not given),.,?,.,.,10µM*,.
CCc1cc(=O)oc2c3c(c(Cl)cc12)OCN(Cc1cccc(OC)c1)C3,.,.,i,i,.,.
COc1ccc(-c2csc(NC(=S)NC(=O)/C=C/c3ccco3)n2)cc1OC,6.5µM*,14µM*,7.3µM*,6.5µM*,7.9µM*,9.2µM*
Cc1ccc(CN2CCN(C3CCN(S(=O)(=O)N(C)C)CC3)C(=O)C2=O)cc1,.,.,i,i,.,.
Cc1ccc(-n2c(=S)[nH]c3sc4c(c3c2=O)CCc2ccccc2-4)cc1,0%,0.63µM*,i,i,0.45µM*,0%
COc1ccc(C2=CC(=O)C[C@H](COCc3ccccc3)N(C(=O)OC(C)(C)C)O2)cc1,23µM*,.,i,i,.,-6%
Fc1ccc(-c2n[nH]c(=S)c3ccccc23)cc1,-1%,16µM*,i,i,7.1µM*,6%
COc1ccc(C)cc1NC(=O)c1c2c(nc3ccccc13)C(=O)N(C1CCCCC1)C2,.,.,i,i,.,.
CCc1nn2c(=O)cc(COC(=O)c3ccccc3)nc2s1,.,.,i,?,.,.
Cc1c(OCC(=O)NC2CC(C)(C)NC(C)(C)C2)ccc2c3c(c(=O)oc12)CCC3,11%,-3%,i,i,-4%,?
Cc1cccc(N2CCN(S(=O)(=O)c3cc(-c4cc(C)no4)ccc3C)CC2C)c1 (stereo not given),3.3µM*,8%,?,?,1%,10µM*
Cc1ccc(-n2ncc(C(=O)NCc3ccccc3)c2C2CCN(C(=O)OC(C)(C)C)CC2)cc1,.,.,i,i,.,.
COc1ccc(C2c3[nH]c4ccccc4c3C[C@H]3C(=O)N(C4CCN(Cc5ccccc5)CC4)CC(=O)N23)cc1OC (stereo not given in full),?,-2%,?,i,22%,18µM*
COc1ccc(C(=O)NN/C(C)=C/C(=O)c2ccccc2)cc1,1%,5µM*,i,i,6.3µM*,5%
Cc1ccc2oc(-c3ccccc3)nc2c1,-3%,?,i,i,?,1%
